These results are taken from PubChem BioAssay (Tox21).

Records with an inconclusive call do not appear. A call without a number means that no potency is given here. The source made the active and inactive calls. Calls come from the whole dose curve; as a rule, active = well fitted curve in the direction sought with a large enough effect in the repeat runs; inconclusive = weak or mixed curves; inactive = no such curve, though single readings can be large; an effect the other way counts as inactive or inconclusive.

One assay is described as follows: qHTS assay to identify small molecule agonists of the estrogen related receptor (ERR) signaling pathway (AID 1224820). The conditions noted are these: ERR reporter cell line, luciferase agonist mode; series mostly up to 46.1 µM. A digest of the protocol: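 ERR reporter cell line (from NTP), 2,000 cells/well, incubated 6 h before compound addition, then 18 h at 37 C. Luminescence measured 30 min after One-Glo reagent at room temperature.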
On the technique in general: qHTS replaces the single test concentration by a dilution series.
For `CCCCC1C(=O)N(c2ccccc2)N(c2ccccc2)C1=O`, the Potency entry was “inactive”.
On the same count and under the same terms, to `NC(=O)c1cnccn1` belongs “inactive”.
As to `COc1ccc2[nH]cc(CCNC(C)=O)c2c1`, the Potency entry was “inactive”.

A further assay can be described thus: qHTS assay to identify small molecule antagonists of the estrogen related receptor signaling pathway with the pleiotropic PPARgamma coactivator (PGC) cell viability counter screen (AID 1224822;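 note: viability read after 17.5 h compound exposure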). The settings on record: ERR/PGC reporter cell line viability counter screen; series mostly up to 46.1 µM. The procedure, abridged:
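Seed PGC/ERR cells (2,000/well); incubate 6 h at 37 C/5% CO2; pin-transfer compounds in DMSO; incubate 17.5 h at 37 C; add CellTiter-Fluor; after 30 min read fluorescence.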
With `CCCCC1C(=O)N(c2ccccc2)N(c2ccccc2)C1=O`, the compound was classed as inactive.
Take `CCCNC(=O)NS(=O)(=O)c1ccc(Cl)cc1`: the compound was classed as inactive.
On to `NC(=O)c1cnccn1`, for which the compound was called inactive.
With `COc1ccc2[nH]cc(CCNC(C)=O)c2c1`, the result was inactive.

A short description of a further assay: qHTS assay to identify small molecule agonists of the estrogen related receptor signaling pathway with the pleiotropic PPARgamma coactivator (PGC) (AID 1224823). The settings on record: ERR/PGC reporter cell line, luciferase agonist mode; series mostly up to 46.1 µM. The procedure, abridged: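 PGC/ERR reporter cells seeded 6 h, then exposed to compounds (23 nL in DMSO) for 18 h at 37 C. One-Glo luciferase luminescence read after 30 min at room temperature.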
`CCCCC1C(=O)N(c2ccccc2)N(c2ccccc2)C1=O`: the Potency entry is “inactive”.
As for `NC(=O)c1cnccn1`, the Potency result was “inactive”.
On the same count and under the same terms, for `COc1ccc2[nH]cc(CCNC(C)=O)c2c1` the value was “inactive”.
